Data from PubChem BioAssay (Tox21).
Inconclusive results are not listed. Calls of active or inactive are those of the source. Unless noted, calls come from the whole dose curve.

What was measured:
[1] = qHTS assay to identify small molecule agonists of the peroxisome proliferator-activated receptor delta (PPARd) signaling pathway - cell viability counter screen (AID 743211; active = well fitted curve in the direction sought with a large enough effect in the repeat runs; an effect the other way counts as inactive or inconclusive; note: nearly all actives have a fitted effect of over 55% in size)
Outline: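 In the same wells used for beta-lactamase reporter measurement, cytotoxicity is scored by CellTiter-Glo. HEK293H PPARd-bla cells receive compound for 17 h at 37C following a 5 h settling period.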

[2] = biological target: Peroxisome proliferator-activated receptor delta (Homo sapiens) (UniProt Q03181); assay: qHTS assay to identify small molecule agonists of the peroxisome proliferator-activated receptor delta (PPARd) signaling pathway (AID 743212)
Sequence of Peroxisome proliferator-activated receptor delta (Homo sapiens) (Q03181 whole entry, looked up): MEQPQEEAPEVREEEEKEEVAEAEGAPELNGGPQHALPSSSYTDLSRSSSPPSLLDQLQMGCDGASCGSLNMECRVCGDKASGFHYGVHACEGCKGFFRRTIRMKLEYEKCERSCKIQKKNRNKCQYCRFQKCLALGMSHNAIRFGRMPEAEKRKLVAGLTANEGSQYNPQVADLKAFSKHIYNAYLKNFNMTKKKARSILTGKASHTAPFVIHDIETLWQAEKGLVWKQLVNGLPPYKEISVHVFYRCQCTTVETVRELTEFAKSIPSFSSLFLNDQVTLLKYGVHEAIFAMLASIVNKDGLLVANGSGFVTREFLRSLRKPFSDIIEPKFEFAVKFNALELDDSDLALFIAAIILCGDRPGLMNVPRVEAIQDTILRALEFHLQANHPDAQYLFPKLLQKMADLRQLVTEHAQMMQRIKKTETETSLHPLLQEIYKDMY
Outline: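 Read-out: beta-lactamase FRET fluorescence after 2 h room-temperature incubation with LiveBLAzer B/G substrate. Cells were HEK293H carrying a UAS-bla reporter for PPARd, treated at 37 C with DMSO-dissolved compounds.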

[3] = qHTS assay to identify small molecule antagonists of the peroxisome proliferator-activated receptor delta (PPARd) signaling pathway - cell viability counter screen (AID 743213; active = well fitted curve in the direction sought with a large enough effect in the repeat runs; an effect the other way counts as inactive or inconclusive; note: nearly all actives have a fitted effect of over 50% in size)
Outline: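 Luminescence from CellTiter-Glo, added after the bla read and incubated 30 min at room temperature, gives viability of HEK293H PPARd-bla cells exposed to compounds for 17 h at 37 C with 300 nM L165041.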

[4] = biological target: Peroxisome proliferator-activated receptor delta (Homo sapiens) (UniProt Q03181); assay: qHTS assay to identify small molecule antagonists of the peroxisome proliferator-activated receptor delta (PPARd) signaling pathway (AID 743215; active = well fitted inhibition curve with a large enough effect in the signal ratio in the repeat runs, not every such curve was filed as active; the % refers to the signal ratio;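 note: cells stimulated with agonist L165041 at 300 nM final during compound exposure; series mostly up to about 62 µM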)
Outline: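 Plated HEK293H PPARd-bla cells rested 5 h at 37 C and 5% CO2. Compound, then agonist L165041 at 300 nM final, was added; 17 h at 37 C followed. Substrate loading, 2 h room temperature, fluorescence measured.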

[5] = qHTS assay to identify small molecule agonists of the farnesoid-X-receptor (FXR) signaling pathway - cell viability counter screen (AID 743218; active = well fitted curve in the direction sought with a large enough effect in the repeat runs; an effect the other way counts as inactive or inconclusive; note: nearly all actives have a fitted effect of over 45% in size)
Outline: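 Viability of FXR-bla HEK 293T cells is measured by ATP-based CellTiter-Glo luminescence following 16 h compound treatment at 37 C and a prior 2 h room-temperature beta-lactamase substrate step.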

[6] = qHTS assay to identify small molecule antagonists of the farnesoid-X-receptor (FXR) signaling pathway - cell viability counter screen (AID 743221; active = well fitted cell-killing curve with a large enough effect in the repeat runs, not every such curve was filed as active; note: nearly all actives have a fitted effect of over 50% in size)
Outline: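 Here viability was scored by luminescence after CellTiter-Glo addition to wells already read for beta-lactamase. Prior treatment: compound plus CDCA (50 uM final), 16 h, 37 C, HEK 293T FXR-bla cells.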

[7] = biological target: Vitamin D3 receptor (Homo sapiens) (UniProt P11473); assay: qHTS assay to identify small molecule agonists of the vitamin D receptor (VDR) signaling pathway (AID 743222)
Sequence of Vitamin D3 receptor (Homo sapiens) (P11473 whole entry, looked up): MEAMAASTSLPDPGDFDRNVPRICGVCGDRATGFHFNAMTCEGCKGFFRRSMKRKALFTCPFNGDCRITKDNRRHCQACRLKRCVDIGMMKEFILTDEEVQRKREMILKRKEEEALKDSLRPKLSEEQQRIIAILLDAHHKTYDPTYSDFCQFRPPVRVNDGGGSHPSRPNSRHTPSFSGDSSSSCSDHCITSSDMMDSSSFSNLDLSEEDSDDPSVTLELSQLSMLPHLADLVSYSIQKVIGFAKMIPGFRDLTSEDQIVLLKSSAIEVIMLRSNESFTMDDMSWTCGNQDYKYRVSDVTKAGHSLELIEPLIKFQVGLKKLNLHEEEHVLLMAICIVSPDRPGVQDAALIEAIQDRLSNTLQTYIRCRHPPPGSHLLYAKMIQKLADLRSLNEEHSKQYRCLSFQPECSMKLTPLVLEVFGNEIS
Outline: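 Fluorescence from cleaved LiveBLAzer B/G FRET substrate served as readout. VDR-bla cells had been treated 16 h at 37C with test compounds in DMSO, following a 4 h settling period, and substrate was loaded for 2 h at RT.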

[8] = biological target: Vitamin D3 receptor (Homo sapiens) (UniProt P11473); assay: qHTS assay to identify small molecule antagonists of the vitamin D receptor (VDR) signaling pathway (AID 743223; active = well fitted inhibition curve with a large enough effect in the signal ratio in the repeat runs, not every such curve was filed as active; the % refers to the signal ratio)
Outline: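 Inhibition of agonist-driven VDR signalling is scored in VDR-bla cells: 3 nM final 1alpha,25-dihydroxyvitamin D3 plus compound, 16 h at 37C, then beta-lactamase detection by FRET substrate fluorescence after 2 h.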

[9] = qHTS assay to identify small molecule agonists of the vitamin D receptor (VDR) signaling pathway - cell viability counter screen (AID 743224; active = well fitted curve in the direction sought with a large enough effect in the repeat runs; an effect the other way counts as inactive or inconclusive; note: series mostly up to about 63 µM; nearly all actives have a fitted effect of over 50% in size)
Outline: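 Compounds were pin-transferred onto VDR-bla cells plated 4 h earlier; following 16 h incubation at 37C, cell viability was quantified by CellTiter-Glo luminescence after 30 min at room temperature.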

[10] = qHTS assay to identify small molecule antagonists of the vitamin D receptor (VDR) signaling pathway - cell viability counter screen (AID 743225; active = well fitted curve in the direction sought with a large enough effect in the repeat runs; an effect the other way counts as inactive or inconclusive; note: nearly all actives have a fitted effect of over 50% in size)
Outline: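 Compounds were pinned onto VDR-bla HEK 293T cells together with 1-alpha,25-dihydroxyvitamin D3 at 3 nM final. After 16 h at 37C and 5% CO2 plus the reporter readout, cell viability was measured by CellTiter-Glo luminescence (30 min, room temperature).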

[11] = qHTS assay to identify small molecule agonists of the NFkB signaling pathway - cell viability counter screen (AID 1159515); note: series mostly up to about 61 µM; nearly all actives have a fitted effect of over 55% in size
Outline: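 Parallel cytotoxicity counter screen in ME-180 cells carrying an NFkB-response-element beta-lactamase reporter, 2,000 cells/well. Compound exposure lasted 5 hr at 37 C, 5% CO2. Cell viability was quantified by CellTiter-Glo luminescence.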

[12] = qHTS assay to identify small molecule agonists of the endoplasmic reticulum stress response signaling pathway (AID 1159516; active = well fitted activation curve with a large enough effect in the signal ratio in the repeat runs, not every such curve was filed as active; the % refers to the signal ratio)
Outline: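 Using a HeLa line with an ESRE-driven beta-lactamase gene, agonist activity was measured by FRET substrate fluorescence (460 and 530 nm emission) after cells were treated with compounds for 5 hr at 37 C and 5% CO2.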

[13] = qHTS assay to identify small molecule agonists of the endoplasmic reticulum stress response signaling pathway - cell viability counter screen (AID 1159517)
Outline: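 Steps: seed 1,500 ESRE-bla HeLa cells per well; incubate overnight at 37 C, 5% CO2; add compounds in DMSO for 5 hr; run FRET substrate 2 hr RT; add CellTiter-Glo, wait 30 min, read luminescence.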

[14] = qHTS assay to identify small molecule antagonists of the retinoid-related orphan receptor gamma (ROR-gamma) signaling pathway - cell viability counter screen (AID 1159520; active = well fitted curve in the direction sought with a large enough effect in the repeat runs; an effect the other way counts as inactive or inconclusive; note: nearly all actives have a fitted effect of over 50% in size)
Outline: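 Tet-on ROR gamma CHO cells were given compounds for 2 hr, then doxycycline hyclate at 1 uM final, and incubated 16 hr at 37 C. Viability was measured as ATP content by CellTiter-Glo luminescence.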

[15] = biological target: Nuclear receptor ROR-gamma (Homo sapiens) (UniProt P51449); assay: qHTS assay to identify small molecule antagonists of the retinoid-related orphan receptor gamma (ROR-gamma) signaling pathway (AID 1159521; active = well fitted curve in the direction sought with a large enough effect in the repeat runs; an effect the other way counts as inactive or inconclusive)
Outline: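 Test compounds were applied to Tet-on RORγ CHO cells 2 h ahead of doxycycline hyclate (1 uM final). Luciferase reporter activity was quantified by luminescence after 16 h at 37 C and 5% CO2.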

[16] = qHTS assay to identify small molecule agonists of the AP-1 signaling pathway - cell viability counter screen (AID 1159525); note: nearly all actives have a fitted effect of over 55% in size
Outline: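 Same-well cytotoxicity counter screen of the Tox21 10K library in ME-180 cells. The readout is ATP-dependent luminescence after 5 h compound treatment. Data are normalised to DMSO and tetra n-octyl ammonium bromide controls.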

[17] = qHTS assay to identify small molecule agonists of the AP-1 signaling pathway (AID 1159526)
[18] = biological target: Retinoic acid receptor RXR-alpha (Homo sapiens) (UniProt P19793); assay: qHTS assay to identify small molecule agonists of the RXR signaling pathway (AID 1159527); note: nearly all actives have a fitted effect of over 35% in size
Sequence of Retinoic acid receptor RXR-alpha (Homo sapiens) (P19793 whole entry, looked up): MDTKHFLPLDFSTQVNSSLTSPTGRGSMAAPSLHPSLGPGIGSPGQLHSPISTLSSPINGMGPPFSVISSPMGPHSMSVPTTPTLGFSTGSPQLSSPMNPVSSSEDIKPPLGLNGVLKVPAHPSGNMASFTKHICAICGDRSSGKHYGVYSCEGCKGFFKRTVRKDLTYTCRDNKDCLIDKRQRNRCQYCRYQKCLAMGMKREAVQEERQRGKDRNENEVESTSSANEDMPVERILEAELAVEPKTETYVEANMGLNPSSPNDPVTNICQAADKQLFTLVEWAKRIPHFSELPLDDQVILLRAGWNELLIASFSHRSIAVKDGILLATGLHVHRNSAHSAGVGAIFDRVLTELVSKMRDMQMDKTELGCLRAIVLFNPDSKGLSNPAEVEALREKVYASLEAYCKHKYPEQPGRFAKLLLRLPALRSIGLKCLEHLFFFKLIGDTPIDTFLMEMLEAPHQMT
Outline: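 Using 9-cis retinoic acid as the reference agonist, chemicals were tested in HEK 293T cells […] for 16 hr; substrate loading lasted 2 hr at room temperature.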

[19] = biological target: Bile acid receptor (Homo sapiens) (UniProt Q96RI1); assay: qHTS assay to identify small molecule antagonists of the farnesoid-X-receptor (FXR) signaling pathway (AID 743217; active = well fitted inhibition curve with a large enough effect in the signal ratio in the repeat runs, not every such curve was filed as active; the % refers to the signal ratio)
Sequence of Bile acid receptor (Homo sapiens) (Q96RI1 whole entry, looked up): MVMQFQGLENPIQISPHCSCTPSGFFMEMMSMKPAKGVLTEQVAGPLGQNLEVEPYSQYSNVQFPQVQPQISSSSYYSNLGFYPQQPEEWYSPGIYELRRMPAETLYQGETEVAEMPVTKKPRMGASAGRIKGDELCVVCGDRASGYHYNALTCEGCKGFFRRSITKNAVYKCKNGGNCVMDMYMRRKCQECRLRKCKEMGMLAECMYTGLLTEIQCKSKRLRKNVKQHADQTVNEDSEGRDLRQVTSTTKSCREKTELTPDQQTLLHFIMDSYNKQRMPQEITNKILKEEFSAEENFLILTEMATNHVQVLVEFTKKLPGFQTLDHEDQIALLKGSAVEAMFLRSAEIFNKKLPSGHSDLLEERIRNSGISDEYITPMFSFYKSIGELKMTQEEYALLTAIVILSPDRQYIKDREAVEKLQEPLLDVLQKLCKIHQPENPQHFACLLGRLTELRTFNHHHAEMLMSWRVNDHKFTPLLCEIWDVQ
Outline: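 Screen of the Tox21 10K library in quantitative HTS format using FXR-UAS-bla HEK 293T reporter cells. Agonist chenodeoxycholic acid, 50 uM final, added with compounds; 16 h incubation at 37 °C; beta-lactamase FRET fluorescence measured.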

[20] = biological target: Bile acid receptor (Homo sapiens) (UniProt Q96RI1); assay: qHTS assay to identify small molecule agonists of the farnesoid-X-receptor (FXR) signaling pathway (AID 743220; active = well fitted activation curve with a large enough effect in the signal ratio in the repeat runs, not every such curve was filed as active; the % refers to the signal ratio)
Outline: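 FXR-UAS-bla HEK 293T cells carrying a UAS-driven beta-lactamase reporter were plated for 5 h at 37C/5% CO2, then exposed to DMSO-dissolved Tox21 10K compounds for 16 h at 37C. A LiveBLAzer B/G FRET substrate was loaded for 2 h at room temperature before fluorescence reading.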

Measured: Potency

COc1ccc2cc1Oc1cc3c(cc1OC)CC[N+](C)(C)[C@H]3Cc1ccc(cc1)Oc1c(OC)c(OC)cc3c1[C@@H](C2)[N+](C)(C)CC3
not listed: [19] | [20]
inactive: all other assays above

CC1=CC(=O)[C@H]2C[C@@H]1C2(C)C
inactive: all assays above

CC(C)(C)C(=O)Oc1ccc(S(=O)(=O)Nc2ccccc2C(=O)NCC(=O)O)cc1
not listed: [5]
inactive: all other assays above

CC(=O)Nc1ccc(OCC(O)CNC(C)C)cc1 (stereo not given)
inactive: all assays above

CN(C)C(=O)Oc1cccc([N+](C)(C)C)c1
not listed: [5]
inactive: all other assays above

Cc1ccc(C(=O)c2ccccc2)cc1
inactive: all assays above

O=C1CCCCCCCCCCCCCCO1
not listed: [8] | [19] | [20]
inactive: all other assays above

c1ccc(CCc2ccccc2)cc1
not listed: [6]
inactive: all other assays above

O=C(c1ccccc1)C1(O)CCCCC1
not listed: [19] | [20]
inactive: all other assays above

CC(=O)OCC(=O)[C@@]1(O)[C@H](C)C[C@H]2[C@@H]3CCC4=CC(=O)C=C[C@]4(C)[C@@]3(F)[C@@H](O)C[C@@]21C
not listed: [4] | [6] | [8] | [19] | [20]
inactive: all other assays above

COc1cc(C(=O)OC(COCCC(C)C)CN2CCOCC2)cc(OC)c1OC (stereo not given)
not listed: [3]
inactive: all other assays above

C[C@@H]1C[C@H]2[C@@H]3C[C@H](F)C4=CC(=O)C(Cl)=C[C@]4(C)[C@@]3(F)[C@@H](O)C[C@]2(C)[C@@]1(O)C(=O)CO
not listed: [4] | [7] | [8]
inactive: all other assays above

CC1=CCC(O)(C(C)C)CC1 (stereo not given)
not listed: [8] | [19] | [20]
inactive: all other assays above

CCOC(=O)c1ccccc1
not listed: [5] | [19] | [20]
inactive: all other assays above
